Whole data set: some 8,300 sequences, median “log2 fold change of degron read counts, EGFP-low vs EGFP+ sorted cells (limma voom), compound-induced degradation” near -1.1, cut for the highest 2% near 3.2. For the sample, the highest values were picked, then their nearest neighbours and some sequences at random.
Biological target: T1, CRBN, Q96SW2
T1 chain: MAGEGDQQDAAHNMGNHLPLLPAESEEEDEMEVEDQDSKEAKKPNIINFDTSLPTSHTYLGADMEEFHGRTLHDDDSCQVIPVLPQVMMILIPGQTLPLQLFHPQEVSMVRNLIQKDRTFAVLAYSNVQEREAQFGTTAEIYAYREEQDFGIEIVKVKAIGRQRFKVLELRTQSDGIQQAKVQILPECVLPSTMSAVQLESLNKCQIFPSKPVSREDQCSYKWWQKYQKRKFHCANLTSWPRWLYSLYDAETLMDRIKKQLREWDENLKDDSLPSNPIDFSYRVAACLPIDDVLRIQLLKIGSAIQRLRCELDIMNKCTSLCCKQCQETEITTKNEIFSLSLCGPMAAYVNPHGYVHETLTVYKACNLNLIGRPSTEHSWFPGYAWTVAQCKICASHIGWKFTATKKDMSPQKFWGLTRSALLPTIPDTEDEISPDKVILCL
Test: log2 fold change of degron read counts, EGFP-low vs EGFP+ sorted cells (limma voom), compound-induced degradation; higher = more compound-induced degradation of the degron-EGFP fusion; degrons are variants of IKZF1/3 zinc finger 2; compound dose not given here
Details: Jurkat, 18 h
Description: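 Pooled library of 8380 IKZF3 ZF2 degron mutants (positions 146-167 varied within the IKZF3 130-189 degron; only the varied core is printed, flanks not printed) fused to EGFP with IRES-mCherry, lentivirally expressed in Jurkat cells. mCherry+ cells were treated with one IMiD compound for 18 h (dose not stated) and FACS-sorted into EGFP-low and EGFP+ populations. Degron sequences were counted by NGS, and log2FC (EGFP-low vs EGFP+) was estimated by limma voom over 3 biological replicates.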

[1] = compound: compound 19 (5-tert-butyl-thalidomide)
[2] = compound: compound 22 (5-morpholino-thalidomide)
[3] = compound: compound 33 (diphenyl IMiD analogue)
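Also: pooled lentiviral library of zinc finger degron-EGFP fusions in mCherry-positive Jurkat cells, FACS-sorted after compound exposure, with degron abundance counted by next-generation sequencing.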

Sequence: FSCDVCGAEFTQKGNLLRHIKL [46F_47S_49D_50V_52G_53A_54E_55F_67L_, Q9UKT9]
- log2 fold change of degron read counts [1]: -0.733
- log2 fold change of degron read counts [2]: -1.36
- log2 fold change of degron read counts [3]: -1.13
- log2 fold change of degron read counts (compound: thalidomide): -1.96

Sequence: FNCNICGANFTQKGNLLRHIKL [46F_47N_49N_50I_52G_53A_54N_55F_67L_, Q9UKT9]
- log2 fold change of degron read counts [1]: 0.662
- log2 fold change of degron read counts [2]: -0.0154
- log2 fold change of degron read counts [3]: -0.393
- log2 fold change of degron read counts (compound: thalidomide): -0.94

Sequence: FGCDQCGARFTQKGNLLRHIKL [46F_47G_49D_50Q_52G_53A_54R_55F_67L_, Q9UKT9]
- log2 fold change of degron read counts [1]: -1.28
- log2 fold change of degron read counts [2]: -2.53
- log2 fold change of degron read counts [3]: -2.52
- log2 fold change of degron read counts (compound: thalidomide): -1.78

Sequence: FKCEICGRWFTQKGNLLRHIKL [46F_47K_49E_50I_52G_53R_54W_55F_67L_, Q9UKT9]
- log2 fold change of degron read counts [1]: -2.8
- log2 fold change of degron read counts [2]: -3.25
- log2 fold change of degron read counts [3]: -3.01
- log2 fold change of degron read counts (compound: thalidomide): -2.58

Sequence: FWCNQCGRHFTQKGNLLRHIKL [46F_47W_49N_50Q_52G_53R_54H_55F_67L_, Q9UKT9]
- log2 fold change of degron read counts [1]: -1.56
- log2 fold change of degron read counts [2]: -1.46
- log2 fold change of degron read counts [3]: -1.56
- log2 fold change of degron read counts (compound: thalidomide): -1.55

Sequence: FACPQCGAVFTQKGNLLRHIKL [46F_47A_49P_50Q_52G_53A_54V_55F_67L_, Q9UKT9]
- log2 fold change of degron read counts [1]: 0.29
- log2 fold change of degron read counts [2]: -1.36
- log2 fold change of degron read counts [3]: -0.148
- log2 fold change of degron read counts (compound: thalidomide): -1.43

Sequence: FVCPICGHGFTQKGNLLRHIKL [46F_47V_49P_50I_52G_53H_54G_55F_67L_, Q9UKT9]
- log2 fold change of degron read counts [1]: -2.33
- log2 fold change of degron read counts [2]: -2.2
- log2 fold change of degron read counts [3]: -1.88
- log2 fold change of degron read counts (compound: thalidomide): -0.905

Sequence: FLCEQCGAEFTQKGNLLRHIKL [46F_47L_49E_50Q_52G_53A_54E_55F_67L_, Q9UKT9]
- log2 fold change of degron read counts [1]: -2.34
- log2 fold change of degron read counts [2]: -3.65
- log2 fold change of degron read counts [3]: -2.09
- log2 fold change of degron read counts (compound: thalidomide): -1.63

Sequence: FQCPQCGAYFTQKGNLLRHIKL [46F_47Q_49P_50Q_52G_53A_54Y_55F_67L_, Q9UKT9]
- log2 fold change of degron read counts [1]: -1.88
- log2 fold change of degron read counts [2]: -1.45
- log2 fold change of degron read counts [3]: -0.995
- log2 fold change of degron read counts (compound: thalidomide): 1.25

Sequence: LQCPICGFVCTQKGNLLRHIKL [46L_47Q_49P_50I_52G_53F_54V_55C_67L_, Q9UKT9]
- log2 fold change of degron read counts [1]: 0.325
- log2 fold change of degron read counts [2]: 2.16
- log2 fold change of degron read counts [3]: 1.88
- log2 fold change of degron read counts (compound: thalidomide): 3.76

Sequence: LYCPICGFVCTQKGNLLRHIKL [46L_47Y_49P_50I_52G_53F_54V_55C_67L_, Q9UKT9]
- log2 fold change of degron read counts [1]: 3.29
- log2 fold change of degron read counts [2]: 3.49
- log2 fold change of degron read counts [3]: 2.29
- log2 fold change of degron read counts (compound: thalidomide): 1.2

Sequence: LCCPICGFVCTQKGNLLRHIKL [46L_47C_49P_50I_52G_53F_54V_55C_67L_, Q9UKT9]
- log2 fold change of degron read counts [1]: 1.01
- log2 fold change of degron read counts [2]: 1.57
- log2 fold change of degron read counts [3]: 2.59
- log2 fold change of degron read counts (compound: thalidomide): 2.1

Sequence: LTCPICGFVCTQKGNLLRHIKL [46L_47T_49P_50I_52G_53F_54V_55C_67L_, Q9UKT9]
- log2 fold change of degron read counts [1]: 0.397
- log2 fold change of degron read counts [2]: 1.59
- log2 fold change of degron read counts [3]: 2.08
- log2 fold change of degron read counts (compound: thalidomide): 2.24

Sequence: LMCPICGFVCTQKGNLLRHIKL [46L_47M_49P_50I_52G_53F_54V_55C_67L_, Q9UKT9]
- log2 fold change of degron read counts [1]: -0.234
- log2 fold change of degron read counts [2]: 0.389
- log2 fold change of degron read counts [3]: 2.08
- log2 fold change of degron read counts (compound: thalidomide): 1.67

Sequence: LGCPICGFVCTQKGNLLRHIKL [46L_47G_49P_50I_52G_53F_54V_55C_67L_, Q9UKT9]
- log2 fold change of degron read counts [1]: 3.04
- log2 fold change of degron read counts [2]: 1.82
- log2 fold change of degron read counts [3]: 1.33
- log2 fold change of degron read counts (compound: thalidomide): 0.747

Sequence: FICNICGADFTQKGNLLRHIKL [46F_47I_49N_50I_52G_53A_54D_55F_67L_, Q9UKT9]
- log2 fold change of degron read counts [1]: -2.47
- log2 fold change of degron read counts [2]: -1.85
- log2 fold change of degron read counts [3]: -1.03
- log2 fold change of degron read counts (compound: thalidomide): -0.92

Sequence: FTCDVCGAIFTQKGNLLRHIKL [46F_47T_49D_50V_52G_53A_54I_55F_67L_, Q9UKT9]
- log2 fold change of degron read counts [1]: -2.2
- log2 fold change of degron read counts [2]: -1.5
- log2 fold change of degron read counts [3]: -0.885
- log2 fold change of degron read counts (compound: thalidomide): -0.951

Sequence: FACEICGRYFTQKGNLLRHIKL [46F_47A_49E_50I_52G_53R_54Y_55F_67L_, Q9UKT9]
- log2 fold change of degron read counts [1]: 1.02
- log2 fold change of degron read counts [2]: -1.33
- log2 fold change of degron read counts [3]: -1.87
- log2 fold change of degron read counts (compound: thalidomide): -1.22

Sequence: FSCPICGAMFTQKGNLLRHIKL [46F_47S_49P_50I_52G_53A_54M_55F_67L_, Q9UKT9]
- log2 fold change of degron read counts [1]: 1.66
- log2 fold change of degron read counts [2]: 1.01
- log2 fold change of degron read counts [3]: 1.5
- log2 fold change of degron read counts (compound: thalidomide): 0.771

Sequence: FVCPICGAMFTQKGNLLRHIKL [46F_47V_49P_50I_52G_53A_54M_55F_67L_, Q9UKT9]
- log2 fold change of degron read counts [1]: -0.498
- log2 fold change of degron read counts [2]: 1.33
- log2 fold change of degron read counts [3]: 1.86
- log2 fold change of degron read counts (compound: thalidomide): 1.85

Sequence: FVCPICGADFTQKGNLLRHIKL [46F_47V_49P_50I_52G_53A_54D_55F_67L_, Q9UKT9]
- log2 fold change of degron read counts [1]: -1.19
- log2 fold change of degron read counts [2]: 1.3
- log2 fold change of degron read counts [3]: 1.21
- log2 fold change of degron read counts (compound: thalidomide): 1.95

Sequence: FSCPICGADFTQKGNLLRHIKL [46F_47S_49P_50I_52G_53A_54D_55F_67L_, Q9UKT9]
- log2 fold change of degron read counts [1]: 1.3
- log2 fold change of degron read counts [2]: 0.182
- log2 fold change of degron read counts [3]: 1.52
- log2 fold change of degron read counts (compound: thalidomide): 0.227

Sequence: FHCPICGAMFTQKGNLLRHIKL [46F_47H_49P_50I_52G_53A_54M_55F_67L_, Q9UKT9]
- log2 fold change of degron read counts [1]: 1.97
- log2 fold change of degron read counts [2]: 1.9
- log2 fold change of degron read counts [3]: 1.34
- log2 fold change of degron read counts (compound: thalidomide): 0.306

Sequence: FQCPICGADFTQKGNLLRHIKL [46F_47Q_49P_50I_52G_53A_54D_55F_67L_, Q9UKT9]
- log2 fold change of degron read counts [1]: 0.457
- log2 fold change of degron read counts [2]: 1.55
- log2 fold change of degron read counts [3]: 2.48
- log2 fold change of degron read counts (compound: thalidomide): 3.81

Sequence: FYCPICGAMFTQKGNLLRHIKL [46F_47Y_49P_50I_52G_53A_54M_55F_67L_, Q9UKT9]
- log2 fold change of degron read counts [1]: 2.65
- log2 fold change of degron read counts [2]: 2.73
- log2 fold change of degron read counts [3]: 2.02
- log2 fold change of degron read counts (compound: thalidomide): 0.0372

Sequence: FGCPICGAMFTQKGNLLRHIKL [46F_47G_49P_50I_52G_53A_54M_55F_67L_, Q9UKT9]
- log2 fold change of degron read counts [1]: 3.33
- log2 fold change of degron read counts [2]: 2.19
- log2 fold change of degron read counts [3]: 1.89
- log2 fold change of degron read counts (compound: thalidomide): 0.606

Sequence: FQCPICGAMFTQKGNLLRHIKL [46F_47Q_49P_50I_52G_53A_54M_55F_67L_, Q9UKT9]
- log2 fold change of degron read counts [1]: -0.249
- log2 fold change of degron read counts [2]: 2.56
- log2 fold change of degron read counts [3]: 2.51
- log2 fold change of degron read counts (compound: thalidomide): 3.62

Sequence: FGCNICGACFTQKGNLLRHIKL [46F_47G_49N_50I_52G_53A_54C_55F_67L_, Q9UKT9]
- log2 fold change of degron read counts [1]: 1.07
- log2 fold change of degron read counts [2]: 2.09
- log2 fold change of degron read counts [3]: 1.61
- log2 fold change of degron read counts (compound: thalidomide): 0.355
